Key:
Experiment in all cases: DAPPL (digital affinity profiling via proximity ligation, sequencing); 10 mM Tris-HCl pH 7.5, 50 mM NaCl, 1 mM DTT, 4% glycerol, room temperature, 30 min; GST-TFs on glutathione beads, 16-mer random dsDNA library, 0.1% formaldehyde crosslink after washing; high values mean tight binding
[1] = molecular target: T1, FEV (Homo sapiens, UniProt Q99581 1-238); settings: protein: recombinant; tags: N-terminal GST; dsDNA, one strand shown
T1 sequence: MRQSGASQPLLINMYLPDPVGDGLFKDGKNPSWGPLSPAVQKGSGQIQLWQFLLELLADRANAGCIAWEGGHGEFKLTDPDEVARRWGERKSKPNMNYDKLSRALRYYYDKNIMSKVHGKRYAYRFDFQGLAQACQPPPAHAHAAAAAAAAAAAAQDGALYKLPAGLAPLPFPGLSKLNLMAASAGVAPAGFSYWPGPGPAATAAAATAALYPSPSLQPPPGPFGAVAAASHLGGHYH
In short: (§1)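 Human transcription factors carrying a GST fusion were produced in yeast, bound to glutathione beads, tagged with DNA barcodes and pooled together with a tag-only sample. Each pool was held with 200 nmole of a random double-stranded 16-mer DNA library in Tris/NaCl/DTT/glycerol buffer for 30 min at room temperature, then washed, crosslinked in 0.1% formaldehyde, proximity-ligated with BsaI/T4 ligase (1 h, 37 °C), PCR-amplified and sequenced on an Illumina NextSeq500. Binding signal is the read frequency of each hexamer for a given factor divided by its frequency in the tag-only sample.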

[2] = molecular target: ETV5 (Homo sapiens, UniProt P41161 1-510); settings: protein: recombinant; tags: N-terminal GST; dsDNA, one strand shown
Chain of ETV5 (P41161 whole entry): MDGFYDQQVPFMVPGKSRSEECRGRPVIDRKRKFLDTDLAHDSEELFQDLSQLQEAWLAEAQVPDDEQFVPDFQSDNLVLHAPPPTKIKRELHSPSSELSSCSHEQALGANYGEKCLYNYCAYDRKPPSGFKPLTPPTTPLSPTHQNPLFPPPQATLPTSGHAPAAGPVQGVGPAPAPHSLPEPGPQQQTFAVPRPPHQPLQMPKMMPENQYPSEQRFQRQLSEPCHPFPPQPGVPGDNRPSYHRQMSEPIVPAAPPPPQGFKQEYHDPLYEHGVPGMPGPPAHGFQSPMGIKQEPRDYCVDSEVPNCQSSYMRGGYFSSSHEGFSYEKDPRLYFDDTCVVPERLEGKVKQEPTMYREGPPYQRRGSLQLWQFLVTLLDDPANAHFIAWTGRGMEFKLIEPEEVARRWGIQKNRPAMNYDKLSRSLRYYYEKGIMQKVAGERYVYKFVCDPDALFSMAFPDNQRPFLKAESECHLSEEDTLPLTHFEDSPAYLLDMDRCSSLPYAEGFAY
In short: as §1

[3] = molecular target: T2, SPIC (Homo sapiens, UniProt Q8N5J4 1-248); settings: protein: recombinant; tags: N-terminal GST; dsDNA, one strand shown
T2 sequence: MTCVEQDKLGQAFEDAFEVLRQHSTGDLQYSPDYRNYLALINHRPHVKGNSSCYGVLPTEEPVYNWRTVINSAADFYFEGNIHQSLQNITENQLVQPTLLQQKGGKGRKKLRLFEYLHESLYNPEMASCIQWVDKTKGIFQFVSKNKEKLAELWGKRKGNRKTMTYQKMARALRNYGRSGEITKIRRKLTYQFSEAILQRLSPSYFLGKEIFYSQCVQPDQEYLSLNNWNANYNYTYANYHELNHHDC
In short: as §1

[4] = molecular target: ELF4 (Homo sapiens, UniProt Q99607 1-663); settings: protein: recombinant; tags: N-terminal GST; dsDNA, one strand shown
Chain of ELF4 (Q99607 whole entry): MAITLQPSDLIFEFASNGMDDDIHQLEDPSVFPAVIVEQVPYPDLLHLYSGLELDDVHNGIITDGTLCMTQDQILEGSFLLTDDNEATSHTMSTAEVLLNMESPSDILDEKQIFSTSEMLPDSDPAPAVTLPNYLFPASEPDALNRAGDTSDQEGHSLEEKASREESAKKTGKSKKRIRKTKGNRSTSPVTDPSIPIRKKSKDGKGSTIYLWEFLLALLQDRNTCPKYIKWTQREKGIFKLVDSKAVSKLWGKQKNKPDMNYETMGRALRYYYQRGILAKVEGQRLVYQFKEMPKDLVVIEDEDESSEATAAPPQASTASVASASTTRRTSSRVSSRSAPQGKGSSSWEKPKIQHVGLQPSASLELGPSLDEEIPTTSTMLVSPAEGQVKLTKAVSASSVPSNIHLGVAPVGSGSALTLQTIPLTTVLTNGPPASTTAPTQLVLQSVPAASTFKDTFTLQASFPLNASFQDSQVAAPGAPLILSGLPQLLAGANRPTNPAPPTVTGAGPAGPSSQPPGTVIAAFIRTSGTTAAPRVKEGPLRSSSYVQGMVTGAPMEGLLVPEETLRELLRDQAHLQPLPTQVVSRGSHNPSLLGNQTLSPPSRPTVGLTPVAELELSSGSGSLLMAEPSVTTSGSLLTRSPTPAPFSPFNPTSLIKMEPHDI
In short: as §1

[5] = molecular target: T3, ELK4 (Homo sapiens, UniProt P28324-2 1-405); settings: protein: recombinant; tags: N-terminal GST; dsDNA, one strand shown
T3 sequence: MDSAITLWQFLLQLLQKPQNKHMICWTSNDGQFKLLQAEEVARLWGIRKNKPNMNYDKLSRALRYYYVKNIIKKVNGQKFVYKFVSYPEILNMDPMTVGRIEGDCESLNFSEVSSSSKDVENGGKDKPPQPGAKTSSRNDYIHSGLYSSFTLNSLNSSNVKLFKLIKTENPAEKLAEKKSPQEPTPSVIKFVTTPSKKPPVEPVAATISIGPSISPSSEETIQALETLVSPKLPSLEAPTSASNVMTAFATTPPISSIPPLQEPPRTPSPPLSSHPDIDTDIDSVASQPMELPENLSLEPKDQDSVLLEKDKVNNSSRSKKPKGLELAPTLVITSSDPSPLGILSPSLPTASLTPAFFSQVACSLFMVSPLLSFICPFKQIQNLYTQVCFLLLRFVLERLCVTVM
In short: as §1

[6] = molecular target: T4, ETV2 (Homo sapiens, UniProt O00321 1-342); settings: protein: recombinant; tags: N-terminal GST; dsDNA, one strand shown
T4 sequence: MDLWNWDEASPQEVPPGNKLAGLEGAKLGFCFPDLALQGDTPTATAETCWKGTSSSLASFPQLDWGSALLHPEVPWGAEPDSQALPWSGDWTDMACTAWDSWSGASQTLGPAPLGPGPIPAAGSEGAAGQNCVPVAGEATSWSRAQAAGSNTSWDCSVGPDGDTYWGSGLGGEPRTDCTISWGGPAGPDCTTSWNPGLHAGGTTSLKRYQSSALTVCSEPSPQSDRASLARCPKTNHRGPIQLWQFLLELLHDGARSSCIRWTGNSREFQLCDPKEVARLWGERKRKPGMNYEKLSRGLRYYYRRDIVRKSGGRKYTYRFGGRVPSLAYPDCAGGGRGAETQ
In short: as §1

[7] = molecular target: T5, ELF3 (Homo sapiens, UniProt P78545 1-371); settings: protein: recombinant; tags: N-terminal GST; dsDNA, one strand shown
T5 sequence: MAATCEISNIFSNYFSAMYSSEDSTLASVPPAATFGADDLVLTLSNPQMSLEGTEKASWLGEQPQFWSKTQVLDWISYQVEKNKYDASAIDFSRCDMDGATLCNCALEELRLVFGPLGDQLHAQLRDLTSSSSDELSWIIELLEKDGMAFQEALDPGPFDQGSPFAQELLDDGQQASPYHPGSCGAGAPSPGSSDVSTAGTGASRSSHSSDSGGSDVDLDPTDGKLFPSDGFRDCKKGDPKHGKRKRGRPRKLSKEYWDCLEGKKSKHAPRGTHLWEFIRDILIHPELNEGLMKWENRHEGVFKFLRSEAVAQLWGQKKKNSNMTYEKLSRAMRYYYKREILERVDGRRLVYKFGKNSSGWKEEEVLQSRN
In short: as §1

[8] = molecular target: CRX (Homo sapiens, UniProt O43186 1-299); settings: protein: recombinant; tags: N-terminal GST; dsDNA, one strand shown
Chain of CRX (O43186 whole entry): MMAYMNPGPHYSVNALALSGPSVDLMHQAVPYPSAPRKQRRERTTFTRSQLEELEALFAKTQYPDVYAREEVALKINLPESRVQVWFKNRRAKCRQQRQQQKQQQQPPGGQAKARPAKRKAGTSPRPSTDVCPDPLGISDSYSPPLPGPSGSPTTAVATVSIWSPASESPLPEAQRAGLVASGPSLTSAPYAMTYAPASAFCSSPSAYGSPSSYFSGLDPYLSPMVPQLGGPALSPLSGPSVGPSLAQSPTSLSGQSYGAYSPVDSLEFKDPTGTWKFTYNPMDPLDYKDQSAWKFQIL
In short: as §1

[9] = molecular target: ETV1 (Homo sapiens, UniProt P50549 1-477); settings: protein: recombinant; tags: N-terminal GST; dsDNA, one strand shown
Chain of ETV1 (P50549 whole entry): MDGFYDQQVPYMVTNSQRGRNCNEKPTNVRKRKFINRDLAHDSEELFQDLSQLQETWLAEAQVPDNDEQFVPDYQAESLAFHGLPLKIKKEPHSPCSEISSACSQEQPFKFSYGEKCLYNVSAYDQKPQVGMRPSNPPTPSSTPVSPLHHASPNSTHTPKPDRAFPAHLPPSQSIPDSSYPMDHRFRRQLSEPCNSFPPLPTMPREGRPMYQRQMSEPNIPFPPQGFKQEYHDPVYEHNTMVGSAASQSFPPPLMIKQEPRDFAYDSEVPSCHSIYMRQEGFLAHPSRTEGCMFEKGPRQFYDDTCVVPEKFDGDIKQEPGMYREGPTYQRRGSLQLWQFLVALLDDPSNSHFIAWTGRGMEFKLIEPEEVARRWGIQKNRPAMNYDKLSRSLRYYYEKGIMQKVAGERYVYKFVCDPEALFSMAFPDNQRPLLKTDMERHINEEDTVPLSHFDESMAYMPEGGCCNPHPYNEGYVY
In short: as §1

[10] = molecular target: HSF1 (Homo sapiens, UniProt Q00613 1-529); settings: protein: recombinant; tags: N-terminal GST; chain copies: 3; dsDNA, one strand shown
Chain of HSF1 (Q00613 whole entry): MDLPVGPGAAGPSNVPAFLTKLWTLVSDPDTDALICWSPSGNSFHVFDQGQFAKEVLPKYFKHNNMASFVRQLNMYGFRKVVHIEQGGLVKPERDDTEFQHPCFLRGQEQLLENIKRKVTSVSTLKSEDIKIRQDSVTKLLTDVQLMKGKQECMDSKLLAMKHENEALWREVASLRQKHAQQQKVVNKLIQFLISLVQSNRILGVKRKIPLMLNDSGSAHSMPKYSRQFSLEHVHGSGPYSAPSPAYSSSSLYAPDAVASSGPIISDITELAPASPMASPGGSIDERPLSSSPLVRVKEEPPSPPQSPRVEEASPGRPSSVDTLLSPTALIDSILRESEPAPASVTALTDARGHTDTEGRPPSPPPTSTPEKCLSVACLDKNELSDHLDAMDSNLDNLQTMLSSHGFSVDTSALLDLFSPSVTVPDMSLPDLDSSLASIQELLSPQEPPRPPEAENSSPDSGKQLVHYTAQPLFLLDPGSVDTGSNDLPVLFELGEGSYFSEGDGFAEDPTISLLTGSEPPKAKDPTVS
In short: as §1

Sequence	binding signal [1]	binding signal [2]	binding signal [3]	binding signal [4]	binding signal [5]	binding signal [6]	binding signal [7]	binding signal [8]	binding signal [9]	binding signal [10]
CCCTTG	1.16 fold enrichment (6-mer frequency, TF over GST control)	1.11 fold enrichment (6-mer frequency, TF over GST control)	1.26 fold enrichment (6-mer frequency, TF over GST control)	1.25 fold enrichment (6-mer frequency, TF over GST control)	1.2 fold enrichment (6-mer frequency, TF over GST control)	1.23 fold enrichment (6-mer frequency, TF over GST control)	1.19 fold enrichment (6-mer frequency, TF over GST control)	1.01 fold enrichment (6-mer frequency, TF over GST control)	1.19 fold enrichment (6-mer frequency, TF over GST control)	–
TCAATG	1.03 fold enrichment (6-mer frequency, TF over GST control)	1.02 fold enrichment (6-mer frequency, TF over GST control)	1.09 fold enrichment (6-mer frequency, TF over GST control)	1.06 fold enrichment (6-mer frequency, TF over GST control)	1.04 fold enrichment (6-mer frequency, TF over GST control)	1.05 fold enrichment (6-mer frequency, TF over GST control)	1.03 fold enrichment (6-mer frequency, TF over GST control)	1.02 fold enrichment (6-mer frequency, TF over GST control)	1.15 fold enrichment (6-mer frequency, TF over GST control)	–
AAGCGG	1.12 fold enrichment (6-mer frequency, TF over GST control)	1.27 fold enrichment (6-mer frequency, TF over GST control)	1.31 fold enrichment (6-mer frequency, TF over GST control)	1.01 fold enrichment (6-mer frequency, TF over GST control)	1.14 fold enrichment (6-mer frequency, TF over GST control)	1.19 fold enrichment (6-mer frequency, TF over GST control)	1.17 fold enrichment (6-mer frequency, TF over GST control)	1.11 fold enrichment (6-mer frequency, TF over GST control)	1.1 fold enrichment (6-mer frequency, TF over GST control)	–
CCTAGA	–	1.01 fold enrichment (6-mer frequency, TF over GST control)	–	–	1.07 fold enrichment (6-mer frequency, TF over GST control)	–	1.12 fold enrichment (6-mer frequency, TF over GST control)	1.22 fold enrichment (6-mer frequency, TF over GST control)	–	1.88 fold enrichment (6-mer frequency, TF over GST control)
TGCTGA	–	1.07 fold enrichment (6-mer frequency, TF over GST control)	1.18 fold enrichment (6-mer frequency, TF over GST control)	1.15 fold enrichment (6-mer frequency, TF over GST control)	1.11 fold enrichment (6-mer frequency, TF over GST control)	1.15 fold enrichment (6-mer frequency, TF over GST control)	1.09 fold enrichment (6-mer frequency, TF over GST control)	1.04 fold enrichment (6-mer frequency, TF over GST control)	1.12 fold enrichment (6-mer frequency, TF over GST control)	–
ACCGCC	1.32 fold enrichment (6-mer frequency, TF over GST control)	1.23 fold enrichment (6-mer frequency, TF over GST control)	1.16 fold enrichment (6-mer frequency, TF over GST control)	1.38 fold enrichment (6-mer frequency, TF over GST control)	1.23 fold enrichment (6-mer frequency, TF over GST control)	1.13 fold enrichment (6-mer frequency, TF over GST control)	1.33 fold enrichment (6-mer frequency, TF over GST control)	1.01 fold enrichment (6-mer frequency, TF over GST control)	1.05 fold enrichment (6-mer frequency, TF over GST control)	–
AAACGG	1.42 fold enrichment (6-mer frequency, TF over GST control)	1.27 fold enrichment (6-mer frequency, TF over GST control)	1.19 fold enrichment (6-mer frequency, TF over GST control)	1.23 fold enrichment (6-mer frequency, TF over GST control)	1.19 fold enrichment (6-mer frequency, TF over GST control)	1.22 fold enrichment (6-mer frequency, TF over GST control)	1.28 fold enrichment (6-mer frequency, TF over GST control)	1.01 fold enrichment (6-mer frequency, TF over GST control)	1.27 fold enrichment (6-mer frequency, TF over GST control)	–
TACCCA	1.03 fold enrichment (6-mer frequency, TF over GST control)	1.11 fold enrichment (6-mer frequency, TF over GST control)	1.08 fold enrichment (6-mer frequency, TF over GST control)	1.08 fold enrichment (6-mer frequency, TF over GST control)	1.02 fold enrichment (6-mer frequency, TF over GST control)	1.12 fold enrichment (6-mer frequency, TF over GST control)	1.18 fold enrichment (6-mer frequency, TF over GST control)	1.08 fold enrichment (6-mer frequency, TF over GST control)	1.03 fold enrichment (6-mer frequency, TF over GST control)	–
